Our source for the growth values is PubChem BioAssay (NCI).

Holding throughout (test): NCI-60 one-dose screen, 48 h (100 = growth as untreated, 0 = no growth, -100 = all killed)
Conditions in all cases: 10 µM

Assay [1] has as its system NCI-H23 lung.
For assay [2], the system named is NCI-H226 lung.
Assay [3] concerns NCI-H322M lung.
Assay [4] deals with NCI-H460 lung.
Assay [5] concerns NCI-H522 lung.
The test system of assay [6] is A549/ATCC NSCLC.
Assay [7] has as its system 786-0 renal.
In assay [8] the test system is COLO 205 colon.
Assay [9] concerns HOP-62 NSCLC.
Assay [10] concerns HOP-92 NSCLC.

Compounds without any hit were thinned out: in the full panel of roughly 83,000, 20% have a hit.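 Values shown are percent growth following 48 h exposure of cells in 96-well plates to a single concentration of compound; below 10 was considered active.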 Unmarked numbers belong to inactive results. The source made the active and inactive calls.

`c1ccc(CCCCc2ccc3ccccc3n2)cc1`: the growth in [1] is 102%; in assay [2] it was 94.8%; in [3], 99.7%; in [4], 105%; in [5], 75.3%; in assay [6], 98.5%. For the same compound, the growth in assay [7] was 102%.

Take `CCC(c1ccc(OC)cc1)C(CC)c1ccc(O)c(CN2CCN(C)CC2)c1` (stereo not given): the growth in assay [1] was 57.8%; in assay [2], 88.9%; in assay [3], 76.1%; in [4], 51.8%; in assay [5], 61.9%; in [7], 57.6%. In assay [8], the growth is -83.5% (active).

Take `CCCCC1(O)CCCCC1`: the growth is 108% in assay [1]; 97.3% in [2]; 105% in assay [3]; 108% in assay [4]; 103% in assay [6]; 92.6% in assay [7]. Moreover, the growth in assay [8] was 99.1%.

Consider `O=C(N/N=C/c1cc([N+](=O)[O-])ccc1O)c1cccc2ccccc12`, for which the growth in [1] was 45.3%; in assay [2], 42.6%; in [3], 45.4%; in assay [4] it was 20.7%; in assay [5], 21.9%; in [6], 54.8%. For the same compound, the values for the growth in assay [7] and in [8] were 36.5% and 48.9%, respectively.

For `NC(N)=N/N=C(\N=Nc1ccccc1)c1ccc(Cl)cc1`, the growth is 78.9% in [1]; 82.3% in [2]; 64.8% in assay [3]; 40% in assay [4]; 29.9% in assay [5]; 52.7% in [6]. The growth is 46.7% in assay [7] and 48.1% in [8].

As to `CCOC(=O)c1cocc1C(=O)O`, the growth is 109% in assay [1]; 102% in [2]; 110% in [3]; 104% in [4]; 106% in [5]; 101% in [6]. The growth was 103% in [7] and 108% in assay [8].

On to `CC(C)(C)c1ccc(S(=O)(=O)N[C@H]2CC[C@H]3[C@@H]4CCc5cc(O)c([N+](=O)[O-])cc5[C@H]4CC[C@]23C)cc1`, for which the growth in [1] is 83.5%; in assay [2], 80%; in assay [3] it was 77.1%; in assay [4] it was 45.6%; in [5] it was 65.1%; in assay [6], 48.3%. Also, the growth in [7] is 62.1%; in assay [8], 96.4%.

In the case of `C=C1CCC2(C#N)[C@H]3[C@H](CC[C@@H]2C)[C@@H](C)C[C@@H](CC(C)(C)NC(=O)CN2CCC2=O)[C@H]13` (stereo not given in full), the growth was 60.3% in assay [1]; 60.6% in [2]; 96.1% in [3]; 52.1% in [4]; 46.6% in assay [5]; 67.3% in [6]. Also, the growth in assay [8] is 54%.

As to `OC(CNc1ccnc2cc(Cl)ccc12)CNC1CCCCC1` (stereo not given), the growth is 86.7% in assay [1]; 105% in assay [2]; 74.7% in assay [3]; 109% in [4]; 49.6% in [5]; 88.4% in assay [6]. Besides, the growth in [7] is 87.9%; in assay [8], -25.4% (active).

For `COc1cc2c(cc1NC(=O)C(F)(F)F)-c1ccc(NC(=O)C(F)(F)F)cc1C2`, the growth in assay [1] was 86.9%; in assay [2] it was 47.9%; in assay [9], 45.4%; in [4], 97.8%; in assay [10] it was 90.3%; in [5], 99.2%. The results for the growth in [6], in [7] and in [8] were 92.2%, 98.6% and 112%, respectively.

Take `COc1cc(-c2nn(-c3cccc(NC(=O)NCCNC(=O)c4ccccc4)c3)cc2-c2ccncc2)ccc1Cl`: the growth in assay [1] was 19.7%; in assay [2] it was 9.31% (active); in assay [9] it was 26.4%; in assay [4], 13.5%; in assay [10] it was -0.717% (active); in assay [5], 0.745% (active). Also, the values for the growth in assay [6] and in assay [7] were 24.2% and -50.6% (active), respectively.

On to `Nc1nc(N)c(N)c(Nc2ccc(CCO)cc2)n1`, for which the growth in [1] is 98.3%; in assay [2], 96.2%; in assay [9], 95.6%; in [4] it was 108%; in [10], 118%; in assay [5], 91.9%. The growth in assay [6] is 102%; in assay [7] it was 109%.

For `O=C1c2ccccc2C(=O)c2c1ccc(C(Br)Br)c2Cl`, the growth in assay [1] was 8.26% (active); in assay [2], 80.4%; in [9], 96%; in [4], 78%; in assay [10], 42.7%; in [5], -72.9% (active). Further, the growth in assay [6] is 88.3%; in [7] it was -78.9% (active).

Take `CN1C(=O)C2(Nc3cc(Cl)ccc3S2)c2cc(Cl)ccc21` (stereo not given): the growth in [1] was 82.7%; in [2] it was 80%; in [9], 101%; in [4] it was 95.2%; in assay [10] it was 71.7%; in [5] it was 95.2%. The growth in assay [6] is 97.3%; in [7], 102%; in assay [8], 93.2%.

For the compound `CCc1ccc(-c2ccc(-n3nc(C)c4c(N)nc(Cc5ccccc5)nc43)cc2)cc1`, the growth in [1] was 77.2%; in [2], 56.6%; in [9], 65.6%; in [4], 51.4%; in assay [10] it was 47.2%; in assay [5], 49.2%. The values for the growth in assay [6], in assay [7] and in assay [8] were 52.4%, 46.6% and 95.3%, respectively.

For `CCN(CC)CC(=O)N(CC)c1ccc(C)c(Cl)c1`, the growth in [1] is 103%; in assay [2], 99.8%; in [9], 91%; in assay [4] it was 104%; in assay [10], 90.1%; in assay [5], 83.8%. Moreover, the growth in assay [6] was 86.3%; in assay [7], 98.4%.

Take `COc1ccc2c(c1)OC(N)=C(C#N)C2c1cc(OC)c(OC)c(OC)c1` (stereo not given): the growth was 16.3% in assay [1]; 54.2% in [2]; 38.9% in assay [9]; 1.65% (active) in assay [4]; -0.922% (active) in assay [10]; -27.9% (active) in assay [5]. The growth was 16.2% in assay [6], 15.2% in [7] and -48.6% (active) in assay [8].

Regarding `CC(C)C[C@H](NC(=O)Cn1cccc(CNC(=O)c2ccccc2)c1=O)B(O)O`, the growth in [1] was 23.7%; in assay [2], -66% (active); in [9], 5.64% (active); in [4], 27.8%; in assay [10], -11.3% (active); in assay [5] it was -9.79% (active). Besides, the growth in assay [6] is 43.9%; in assay [7], 29.5%; in [8], 30.6%.

Take `CNC(=O)c1cn2c3c(c(N4CCN(C)CC4)c(F)cc3c1=O)OC[C@@H]2C`: the growth is 96.3% in [1]; 93% in [2]; 94.5% in assay [9]; 103% in [4]; 98.5% in [10]; 90.4% in [5]. Moreover, the growth in assay [6] is 95.7%; in assay [7], 96.2%.

Turning to `CCN(CC)CCNc1ccc(C)c2sc3cc(Cl)ccc3c(=O)c12`, the growth in [1] is 55%; in assay [2], 75.2%; in [9], 66.9%; in assay [4], 1.44% (active); in assay [10] it was 22%; in [5], 42.7%. The growth is 31.1% in [6] and 43.3% in assay [7].

Regarding `O=C(CCNC(=O)c1nc(-c2ccccc2)n(-c2ccc(Cl)cc2)n1)NO`, the growth was 101% in assay [1]; 96.7% in assay [2]; 83.7% in [9]; 104% in assay [4]; 108% in assay [10]; 82.4% in assay [5]. The results for the growth in [6] and in assay [7] were 88.6% and 96.2%, respectively.

`O=C(/C=C/C=C/c1c(C2CC2)nc2ccccc2c1-c1ccc(F)cc1)c1cccs1`: the growth was 20.7% in assay [1]; -53.6% (active) in [2]; 24.2% in [9]; -7.38% (active) in assay [4]; 9.27% (active) in [10]; 2.39% (active) in assay [5]. The growth was 20.6% in assay [6] and 19.6% in [7].

As to `N#Cc1ccc(C(=O)CSc2nccc(Nc3ccc(C(=O)O)cc3)n2)cc1`, the growth is 100% in [1]; 101% in [2]; 108% in assay [9]; 104% in assay [4]; 104% in assay [10]; 94.4% in [5]. Besides, the growth in [6] was 102%; in [7], 104%; in [8] it was 110%.

Take `CCN(CC)CCCC(C)Nc1c2ccc(Cl)cc2nc2ccc(OC)cc12` (stereo not given): the growth in assay [1] is 44.7%; in assay [2], 36.7%; in assay [9], 3.18% (active); in [4], 2.49% (active); in assay [10], 27.7%; in assay [5], 21.1%. In addition, the growth in assay [6] was 17.1%; in [7], 25.6%.

Consider `COc1cc(-c2nn(-c3ccc(NC(=O)NCCNS(=O)(=O)c4ccc(F)cc4)cc3)cc2-c2ccncc2)ccc1Cl`, for which the growth in assay [1] was 12.7%; in assay [2], 36.2%; in assay [9] it was 29.7%; in assay [4], 0.926% (active); in [10], -6.87% (active); in [5], -10.4% (active). The figures for the growth in assay [6], in assay [7] and in assay [8] were 15.7%, -8.2% (active) and -63.5% (active), respectively.

As to `CCN(CC)CCOC(=O)c1cc(OCc2ccccc2)c(OCc2ccccc2)c(OCc2ccccc2)c1`, the growth in assay [1] is 58.6%; in [2], 73.6%; in [9] it was 62.4%; in assay [4], 12.4%; in [10] it was 40%; in assay [5], 45%. Moreover, the growth is 42.5% in [6] and 52.1% in assay [7].

Regarding `COc1cccc(N=Nc2cccc(OC)c2)c1`, the growth in assay [1] was 86.4%; in assay [2], 90.5%; in assay [9], 82.6%; in [4], 103%; in [10] it was 84%; in assay [5], 73%. Moreover, the results for the growth in [6], in [7] and in [8] were 83.9%, 91.3% and 107%, respectively.

With `O=C(NCCNC(=O)c1ccc(F)cc1)Nc1ccc(-n2cc(-c3ccncc3)c(-c3ccc(Cl)c(O)c3)n2)cc1`, the growth in assay [1] is 6.86% (active); in [2] it was 24.2%; in assay [9], 22.9%; in assay [4], -0.482% (active); in assay [10], -19% (active); in assay [5], -29.2% (active). The growth in assay [6] is 12.4%; in assay [7], -11.1% (active).

In the case of `CC(C)(C)OC(=O)N1CCc2c(sc3ncnc(N/N=C/c4cccc(Br)c4)c23)C1`, the growth in assay [1] was 55.3%; in assay [2] it was 67.3%; in assay [9], 45.1%; in [4] it was 20.9%; in [10] it was 75.6%; in assay [5], 34.2%. Further, the growth in [6] was 45.7%; in assay [7], 50.7%; in assay [8] it was 13.1%.

In the case of `Cc1noc(C)c1CSc1ccccc1C(=O)N1CCN(c2cccc(C(F)(F)F)c2)CC1`, the growth was 67.9% in assay [1]; 75.6% in [2]; 91.5% in assay [9]; 84.2% in assay [4]; 68.1% in [10]; 62% in assay [5]. Further, the results for the growth in assay [6], in [7] and in assay [8] were 73.7%, 87.5% and 74.2%, respectively.

As for `COc1ccc(-c2cc(-c3ccc(Cl)cc3)nc(SCCCC(=O)NO)n2)cc1`, the growth was 0.964% (active) in assay [1]; -2.21% (active) in assay [2]; 5.55% (active) in assay [9]; 0.515% (active) in assay [4]; 1.25% (active) in assay [10]; -12.1% (active) in assay [5]. In addition, the growth in assay [6] is 5.47% (active); in [7], 3.69% (active); in assay [8] it was 2.04% (active).
